The list is not random: actives were taken first. Their share in the collection is about 2.5%.
Cruzain inh noDet – inhibitors of Trypanosoma cruzi cruzain without detergent; purified cruzain, Z-FR-AMC fluorescence, no detergent; Potency, µM, actives largely listed as inhibitors; 200,000 compounds, 2.3% hits; also: nearly all actives have a fitted effect of over 40% in size
Target sequence (P25779 123-467 limits assumed): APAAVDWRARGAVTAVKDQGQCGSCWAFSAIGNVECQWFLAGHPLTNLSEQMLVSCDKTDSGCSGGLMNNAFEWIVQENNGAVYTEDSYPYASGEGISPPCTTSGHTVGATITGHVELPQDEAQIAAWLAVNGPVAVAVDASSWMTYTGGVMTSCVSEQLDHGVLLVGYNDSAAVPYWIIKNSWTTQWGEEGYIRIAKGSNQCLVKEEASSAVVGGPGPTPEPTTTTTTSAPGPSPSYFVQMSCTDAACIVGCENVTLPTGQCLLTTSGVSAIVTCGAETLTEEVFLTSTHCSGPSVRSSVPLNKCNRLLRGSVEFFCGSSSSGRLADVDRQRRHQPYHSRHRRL
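Purified cruzain at 1.5 nM, pre-incubated 15 min with compound at room temperature in 100 mM sodium acetate pH 5.5, 5 mM DTT, 0.00005% Triton X-100. Reaction started with 2 uM Z-FR-AMC; AMC fluorescence increase over 60 s gives rate.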
Cruzain inh Det – cruzain (T. cruzi) inhibition with detergent | P25779 | purified cruzain, Z-FR-AMC fluorescence, 0.01% Triton | Potency, µM, actives largely listed as inhibitors | 200,000 compounds, 0.43% hits; also: nearly all actives have a fitted effect of over 40% in size
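Sodium acetate buffer (100 mM, pH 5.5) containing 5 mM DTT and 0.01% Triton X-100 hosted 1.5 nM cruzain and test compound for 15 min at room temperature. Cleavage of 2 uM Z-FR-AMC was then tracked by fluorescence.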
Of the large screens only hits and unclear results are named; the others gave an inactive call. Calls follow the shape of the dose curve; as a rule, active = well fitted curve in the direction sought with a large enough effect; inconclusive = small, poorly fitted or top-dose-only effect, or another doubt; inactive = no such curve, though single readings can be large; an effect the other way counts as inactive or inconclusive.

O=C(Cn1c(C(=O)N2CCc3ccccc3C2)cc2sccc21)c1ccccc1	Cruzain inh noDet 25µM
Cc1ccc(C)c(SCC(=O)OCC(=O)Nc2ncc(C(F)(F)F)cc2Cl)c1	Cruzain inh Det inconclusive
COCc1cc(C)nc(OCC(=O)N/N=C/c2cc(C)n(-c3c(C)cccc3C)c2C)c1C#N	none
Cn1c(=O)c2c(nc(N3CCOCC3)n2Cc2ccc(Br)cc2)n(C)c1=O	none
O=C(CSc1nc2c([nH]c3ccccc32)c(=O)n1-c1ccccc1)Nc1ccc2c(c1)OCO2	Cruzain inh noDet inconclusive
O=C(Nc1nnc(C2CC2)s1)c1cc(S(=O)(=O)N2CCN(c3ccccc3)CC2)ccc1Cl	Cruzain inh noDet inconclusive
CC(C)n1cc(/C=C2\NC(=O)N(c3cccc(Cl)c3)C2=O)c2ccccc21	Cruzain inh noDet 25µM
C=C(C(=O)OC)C(NC(=O)OC)c1ccccc1 (centres undefined)	none
COCCCNC(=O)C1CCN(c2nnc(-n3cccc3CNc3ccc(C)cc3)s2)CC1	Cruzain inh noDet inconclusive
Fc1ccc2[nH]c3c(NCCN4CCOCC4)ncnc3c2c1	Cruzain inh noDet 20µM, Cruzain inh Det inconclusive
Cc1cc(C)c2c(=O)cc(C(=O)Nc3ccccc3C(F)(F)F)oc2c1	none
CCCCOc1ccc(CNC(=O)NS(=O)(=O)c2ccc(OCC(C)C)cc2)cc1	Cruzain inh noDet 7.94µM
CCOc1ccc(C2C(C(=O)Nc3ccc(C)cc3C)=C(C)Nc3c(C(=O)Nc4ccc(C)cc4)cnn32)cc1OC (centres undefined)	Cruzain inh noDet inconclusive
CC(C)(O)C(=O)O	none
COc1ccccc1-c1cc(C(=O)Nc2ccc(F)cc2F)no1	Cruzain inh noDet 13µM
Cc1sc(NC(=O)/C=C/C(=O)O)c(C(N)=O)c1-c1ccc(C(C)(C)C)cc1	none
CC(C)C(NC(=O)OCc1ccccc1)C(=O)OCC(=O)N1CCCCC1 (centres undefined)	none
COc1cc(OC)c(N(C)S(=O)(=O)c2cccc(C(=O)OCC(=O)c3c[nH]c4ccccc34)c2)cc1Cl	Cruzain inh noDet 10µM
Cc1cccc(C)c1-n1c(C)cc(/C=N/NC(N)=S)c1C	Cruzain inh noDet inconclusive
CCOC(=O)c1c(C)c(-c2ccccc2)n(CC(=O)NCCc2cccc(C)c2)c1C	none
CN(C)Cc1ccc(-c2cc3onc(-c4ccccc4)c3c(=O)n2C)cc1	none
CCCCC(=O)OCC(=O)Nc1ccc(OC(F)F)cc1	none
COc1ccc(CN(Cc2ccco2)c2cnc(S(C)(=O)=O)nc2C(=O)Nc2ccc(C)cc2C)cc1	Cruzain inh noDet inconclusive
O=C(CCC1N=C2c3ccccc3N=C(SCc3cccc(F)c3)N2C1=O)NCc1cccs1 (centres undefined)	none
Cc1nn(S(=O)(=O)c2ccc(C(C)C)cc2)c(C)c1S(=O)(=O)N1CCCCC1	none
S=C(c1ccc(-c2cc(Cl)ccc2Cl)o1)N1CCOCC1	none
CCOC(=O)c1c(C)[nH]c(CCC(=O)Nc2cc(Cl)ccc2OC)c1C	none
CC(C)CCn1c(SCC(=O)N2CC(=O)Nc3ccccc32)nc2scc(-c3cccs3)c2c1=O	Cruzain inh noDet 13µM
CN(C)c1ccc(-c2noc(-c3ccccc3O)n2)cc1	Cruzain inh noDet 25µM, Cruzain inh Det 22µM
COc1cccc(NC(=O)CSc2nc3c([nH]c4ccccc43)c(=O)n2-c2ccccc2)c1	Cruzain inh noDet inconclusive
CCOC(=O)c1ccccc1NC(=O)c1cc2c(s1)-c1c(C)cccc1OC2	none
CC(=O)c1c(C)[nH]c(C(=O)COC(=O)CCSc2ccccc2)c1C	Cruzain inh noDet inconclusive, Cruzain inh Det 16µM
Cc1cccc(-c2nc(CSCC(=O)N3CCN(c4ccccc4)CC3)c(C)o2)c1	Cruzain inh noDet inconclusive
CCCOc1cccc(NC(=O)c2c(-c3ccccc3Cl)noc2C)c1	none
COc1ccc(-c2nc(-c3ccccc3)c(-c3ccccc3)[nH]2)cc1Br	Cruzain inh noDet 3.2µM
CN(C)S(=O)(=O)c1ccc(C(=O)Nc2nnc(SCc3ccccc3)s2)cc1	Cruzain inh noDet 3.16µM
Cc1cc(C)nc(/N=C(/NC(=O)Nc2ccc(Cl)c(Cl)c2)Nc2ccccc2)n1	Cruzain inh noDet inconclusive
CC1=C(c2ccc(C)c(C)c2)S(=O)(=O)N(Cc2ccc(C(=O)NC(C)c3ccccc3)cc2)C1=O (centres undefined)	none
CCOC(=O)c1cc([N+](=O)[O-])sc1NC(=O)c1ccc(S(=O)(=O)N2CC3(C)CC2CC(C)(C)C3)cc1 (centres undefined)	Cruzain inh noDet 3.98µM
COc1ccc(-n2cc(C(=O)NCCc3cc(OC)ccc3OC)c3ccccc3c2=O)cc1	none
CCOC(=O)c1c(/N=C/c2c(O)n(-c3ccc(F)cc3)c(=S)[nH]c2=O)sc2c1CCCC2	none
COc1ccc(C(=O)Nc2cc(C(C)C)c(O)c(S(=O)(=O)c3ccc(OC)cc3)c2C)cc1	Cruzain inh noDet 25µM
Cc1ccccc1C1=CCN(c2ncc(NC(=O)c3ccc(Cl)cc3)cc2C(=O)O)CC1	none
CCN(CC)c1ccc(/C=C2\CCC(/C=C(\C#N)C(=O)Nc3ccccc3F)=C2N2CCOCC2)cc1	Cruzain inh noDet inconclusive
O=C(/C=C/c1ccc(Cl)c([N+](=O)[O-])c1)Nc1ccc(N2CCCC2)c(Cl)c1	Cruzain inh noDet 20µM
Cc1ccc(NC(=O)CSc2nnc(C)n3c2cc2sccc23)c(C)c1	none
CC(Sc1nc2c([nH]c3ccccc32)c(=O)n1-c1ccccc1)c1ccccc1 (centres undefined)	Cruzain inh noDet 7.94µM
CCc1ccc(C2C(C#N)=C(N)SC(N)=C2C#N)s1	Cruzain inh noDet 16µM
Cc1nn(-c2ccccc2)c(-n2cccc2)c1C(=O)NCCCN1CCN(c2ccccc2F)CC1	none
O=S(=O)(CCc1ccccc1)c1nnnn1C1CCCCC1	none
C/C(=N\NC(=O)CSCc1ccc(Cl)cc1)c1ccc(NC(=O)c2ccccc2)cc1	Cruzain inh noDet 25µM
COc1cccc(NC(=O)CCc2nc3c(C)nn(-c4ccc(C)cc4)c3n(C)c2=O)c1	none
CCOC(=O)c1sc(NC(=O)C(OC(C)=O)c2ccccc2)nc1C (centres undefined)	none
COc1cccc(Cn2c(=O)c(-c3ccccc3)nc3cnc(N4CCNCC4)nc32)c1	none
CN(C)CC/C=C1/c2ccccc2Sc2c(O)cc(Cl)cc21	Cruzain inh noDet 25µM
Cc1ccc(CNC(=O)c2c(Nc3ccccc3C)sc(C(=O)c3ccc(F)cc3)c2N)cc1	Cruzain inh noDet inconclusive
Cn1ccc2cc(S(=O)(=O)N3CCC(C(=O)NCCc4ccccc4)CC3)ccc21	none
Nc1cccc(Cl)c1	none
CC(C)[C@@H]1[C@H]2CC[C@H](C2)[C@H]1N	none
Cc1cc(C)cc(NC(=O)CN(C)S(=O)(=O)c2ccc3c(c2)CCC(=O)N3)c1	none
CC(C)CCNC(=O)CN1C(=O)CSc2ccc(S(=O)(=O)N3CCCCC3)cc21	none
CCOC(=O)Cc1cc(=O)n(-c2nc3ccccc3s2)[nH]1	Cruzain inh noDet inconclusive, Cruzain inh Det 17.8µM
O=C(CSc1nc2ccc(NC(=O)CSc3nnnn3Cc3ccccc3)cc2s1)Nc1ccccc1	Cruzain inh noDet 10µM
C=CCn1c(=NC(=O)c2ccc(S(=O)(=O)N3CCc4ccccc4C3)cc2)sc2cc(S(N)(=O)=O)ccc21	none
O=C(Nc1cccc(NC(=O)c2ccc(-c3ccc(Br)cc3)o2)c1)c1ccccc1	Cruzain inh noDet 5µM
